ELG1 genotoxic: inducers of genotoxicity in HEK293T ELG1-luciferase cells. HEK293T ELG1-luciferase reporter, luminescence, 16 h. Potency, µM (series often up to 46 µM), most hits filed as activators. hit rate 1.3% among 330,000. AID 504466; note: nearly all actives have a fitted effect of over 60% in size
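Genotoxicity was scored as increased ELG1-luciferase reporter signal, measured by ONE-Glo luminescence (30 min, room temperature). Compound or vehicle exposure of the HEK293T reporter cells lasted 16 hr at 37°C.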
SMN2 splice up: SMN2 splice variant enhancement; HEK293 SMN2-luciferase splicing reporter, luminescence, 30-36 h; Potency, µM (doses to about 46.1 µM), usual class: activators; hit rate 2.8% among 210,000; AID 1458; note: nearly all actives have a fitted effect of over 55% in size
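HEK293 cells carry an SMN2 […]–luciferase reporter in which exon 7 inclusion puts luciferase in frame. Cells were plated 10-12 h before compound addition, then incubated 30-36 h at 37C. ONE-Glo luminescence was read; sodium butyrate at 4.5 mM final served as control.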
ELG1 repair inh: blocks ELG1-dependent DNA repair in HEK293T cells; HEK293T ELG1-luciferase reporter, luminescence, 16 h; DNA damage induced by 5-fluorouridine; hit rate 2.3% among 330,000; Potency, µM (doses to about 46.1 µM), hits mostly inhibitors; note: nearly all actives have a fitted effect of over 55% in size
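HEK293T cells expressing luciferase-tagged ELG1 (2,000/well) received 5-Fluorouridine plus compound or DMSO for 16 hr at 37 °C. Luciferase was read by ONE-Glo luminescence after 30 min at room temperature.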
Rab9 prom act: Rab9 promoter activation; Huh7 Rab9 promoter-luciferase reporter, luminescence, 24 h; Potency, µM (series often up to 9.22 µM), usual class: activators; hit rate 2.8% among 320,000; note: nearly all actives have a fitted effect of over 60% in size
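Huh7 cells stably carrying Rab9 promoter–luciferase reporter, plated 1500 cells/well, compound added after 2 h and incubated 24 h at 37 °C; luciferase luminescence then read after 10 min with detection reagent.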
FLuc modulator: counter-screen for miR-21 project: firefly luciferase inhibitors or activators; P08659; purified FLuc, Km substrates, luminescence inhibition; Potency, µM (highest dose often 57.5 µM), usual class: inhibitors; hit rate 6.9% among 360,000; note: nearly all actives have a fitted effect of over 55% in size
Target sequence (P08659 whole entry, looked up): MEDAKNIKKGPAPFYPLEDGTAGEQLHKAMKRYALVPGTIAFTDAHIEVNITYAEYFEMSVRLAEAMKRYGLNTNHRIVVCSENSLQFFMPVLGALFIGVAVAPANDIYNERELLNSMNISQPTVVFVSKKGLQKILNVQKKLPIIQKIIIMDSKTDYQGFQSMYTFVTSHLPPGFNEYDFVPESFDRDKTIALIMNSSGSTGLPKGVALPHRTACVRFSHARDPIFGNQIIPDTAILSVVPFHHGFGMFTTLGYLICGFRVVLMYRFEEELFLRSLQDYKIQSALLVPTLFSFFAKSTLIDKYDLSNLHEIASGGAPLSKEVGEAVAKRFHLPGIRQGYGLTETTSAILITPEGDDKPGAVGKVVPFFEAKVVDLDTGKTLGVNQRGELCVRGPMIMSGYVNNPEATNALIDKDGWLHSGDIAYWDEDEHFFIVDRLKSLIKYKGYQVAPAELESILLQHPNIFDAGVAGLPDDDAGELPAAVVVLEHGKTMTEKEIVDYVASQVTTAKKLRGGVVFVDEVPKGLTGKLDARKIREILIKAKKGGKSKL
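Purified P. pyralis luciferase (10nM final) with 10uM D-luciferin and 10uM ATP (Km levels) in 50mM Tris acetate pH 7.5, 10mM Mg acetate, 0.01% Tween-20, 0.05% BSA; qHTS 6-point titration, ~60 µM downward; luminescence read.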
NPC1 prom act: NPC1 promoter activation. Huh7 NPC1 promoter luciferase reporter, 24 h. Potency, µM (series often up to 9.22 µM), usual class: activators. hit rate 2.4% among 320,000. AID 485313; note: nearly all actives have a fitted effect of over 60% in size
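Compounds in DMSO were transferred onto Huh7 NPC1-luciferase reporter cells pre-incubated 2 h; after 24 h at 37 °C, Amplite reagent was dispensed and luminescence recorded 10 min later.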
A number is an active result; i = inactive; ? = inconclusive; nt = not tested or not shown. This is a sample that favours compounds with a hit; in the whole collection about 9.3% have one here. Calls come from the whole dose curve; as a rule, active = well fitted curve in the direction sought with a large enough effect; inconclusive = small, poorly fitted or top-dose-only effect, or another doubt; inactive = no such curve, though single readings can be large; an effect the other way counts as inactive or inconclusive.

SMILES | ELG1 genotoxic | SMN2 splice up | ELG1 repair inh | Rab9 prom act | FLuc modulator | NPC1 prom act
CCc1sc(Nc2cccc(C)c2)nc1-c1cc2cccc(OC)c2oc1=O | nt | nt | nt | nt | 7.6µM | nt
COc1ccc(OC)c(S(=O)(=O)Nc2cccc(-c3ccc(N4CCCCCC4)nn3)c2)c1 | i | nt | i | i | 17µM | i
Cc1ccc(OCC(=O)Nc2ccccc2-c2ccccc2)cc1 | ? | ? | i | ? | 15µM | ?
Cc1ccccc1C(=O)NN1CCOCC1 | i | i | i | i | i | i
COc1ccc(-c2cc(-c3c(O)c(OC)c4occc4c3OC)[nH]n2)cc1OC | i | i | 26µM | i | 17µM | i
COc1ccc(-c2cccc(NS(=O)(=O)c3cc(C)ccc3OC)c2)nn1 | nt | nt | nt | nt | i | nt
C[C@@H]1CN([C@@H](C)CO)C(=O)c2cc(NC(=O)Nc3ccccc3)ccc2O[C@H]1CN(C)C(=O)Nc1cccc2ccccc12 | i | nt | 15µM | nt | nt | nt
CN(C)c1ccc(C(=O)Nc2cccc(S(=O)(=O)N3CCCC3)c2)cc1 | i | nt | ? | ? | 1.7µM | i
C/C(Cc1ccccc1)=N\NC(=O)C1CCCCC1 | i | i | i | i | i | i
CCCn1c(SCC(=O)Nc2cccc(S(=O)(=O)N(C)C)c2)nc2ccccc2c1=O | i | nt | 23.1µM | i | i | i
COCCCNC(=O)CCS(=O)(=O)Cc1ccc(C)cc1 | i | i | i | i | i | i
Cc1ccc(C(=O)/C=C/c2ccc3c(c2)OCCO3)c(O)c1 | ? | nt | ? | 3.5µM | 1.1µM | ?
CC1CCC2(CC1)NC(=O)N(CC(=O)Nc1ccc3c(c1)OCCCO3)C2=O (centres undefined) | i | nt | i | i | i | i
Nc1nc(-c2ccc3c(c2)CCCC3)c(CC(=O)O)s1 | i | nt | i | i | 24µM | i
CCOc1ccccc1NC(=O)C1CCN(C(=O)NCc2ccccc2)CC1 | i | i | i | i | i | i
COc1ccc(CNC(=O)CN(C)Cc2ccccc2F)cc1OC | i | nt | i | i | i | i
O=C(NC1CCCC1)c1cc2cc(Br)ccc2o1 | ? | nt | ? | 2.82µM | 10.7µM | 3.16µM
N#C/C(=N\Nc1ccc(Cl)cc1)C(=N)N1CCCCCC1 | 1.8µM | 3.5µM | ? | 0.32µM | 0.95µM | 0.4µM
CCCCCn1c(-c2ccco2)nc2nc3ccccc3nc21 | i | i | ? | i | ? | i
COc1ccc(CNC(=O)CN(C(=O)c2csnn2)c2cccc(C(C)=O)c2)cc1 | i | nt | i | i | i | i
Cc1c(NC(=S)N/N=C\c2ccccc2O)c(=O)n(-c2ccccc2)n1C | i | i | ? | i | i | i
COc1cc(-c2noc(C)c2/C=C/c2ccc(C(=O)O)cc2)cc(OC)c1OC | i | nt | i | i | i | i
O=C1NC(c2ccccc2)=C(c2nc3ccccc3s2)C(c2ccccc2)N1 (centres undefined) | i | i | i | i | i | i
COc1cccc(/C=C/C(=O)Nc2cc(S(=O)(=O)N3CCOCC3)ccc2OC)c1 | i | nt | i | i | i | i
COc1ccc(-c2noc(CCC(=O)N(C)c3cccc(C)c3)n2)cc1 | i | i | i | i | i | i
SMILES | ELG1 genotoxic | SMN2 splice up | ELG1 repair inh | Rab9 prom act | FLuc modulator | NPC1 prom act
COc1ccc(/C=N/n2cnc3scc(-c4cccs4)c3c2=O)cc1OC | i | i | ? | i | i | i
COc1ccccc1OCc1ccc(C(=O)N2CCN3CCCC3C2)cc1 (centres undefined) | i | i | i | i | i | i
CN(C)Cc1c(-c2ccc(Cl)cc2)nc2ccccn12 | ? | 13µM | ? | ? | 12µM | ?
CC(=O)NNC(=O)CC(=O)Nc1nc(C23CC4CC(CC(C4)C2)C3)cs1 | i | i | i | i | ? | i
Cc1ccnc(N2C(=O)c3ccccc3C2Nc2cccc(C)c2C)c1 (centres undefined) | i | i | ? | i | i | i
Cc1ccc(NC(=O)CC2Oc3ccc(C)cc3NC2=O)c(C)c1 (centres undefined) | i | i | i | i | i | i
Cc1cc(Nc2ccccc2)nn1C(=O)c1ccc([N+](=O)[O-])cc1 | i | i | i | i | i | i
C(=N\Nc1nc2ccccc2[nH]1)/c1c[nH]c2ccccc12 | ? | ? | ? | ? | 7.6µM | ?
COc1ccc(/C=N/Nc2nc3ccccc3[nH]2)c(OC)c1OC | ? | nt | ? | ? | 1.5µM | ?
COc1ccc(/C=C2\CCCc3c2nc2ccccc2c3C(=O)OCC(=O)c2c(N)n(C)c(=O)n(C)c2=O)cc1 | i | i | 3.3µM | i | i | i
O=C(COC(=O)c1cccs1)NCCC1=CCCCC1 | i | ? | i | i | 19µM | i
O=C(Nc1ccccc1Cl)N1CCN(c2ccc3nnc(-c4ccccc4)n3n2)CC1 | i | i | 13µM | i | i | i
CCN1CCN(c2nc(N)c([N+](=O)[O-])c(Nc3ccc(C)cc3)n2)CC1 | i | i | ? | i | i | i
Cc1ccc(NC(=O)c2cccs2)cc1 | 13µM | ? | ? | 2.51µM | 12µM | 2.51µM
O=C(CCN1C(=O)C2CCCCC2C1=O)Nc1nc2c(F)cc(F)cc2s1 (centres undefined) | ? | nt | ? | 1.4µM | i | 2.5µM
CCc1ccccc1NC(=O)c1ccc(NCCc2ccccc2)c([N+](=O)[O-])c1 | i | i | i | i | i | i
COCCOC(=O)C1=C(N)OC2=C(C(=O)CCC2)C1c1cccnc1 (centres undefined) | i | i | i | i | i | i
CC(CC(=O)NCCc1ccc(S(N)(=O)=O)cc1)c1ccccc1 (centres undefined) | i | nt | i | i | ? | i
Cc1[nH]c(C)c(S(=O)(=O)NCC(C)c2ccccc2)c1C(=O)N1CCCCC1 (centres undefined) | i | nt | i | i | i | i
CC1CN=C(NC2CCCCC2C)S1 (centres undefined) | i | i | i | i | i | i
Cc1cccc(NC(=O)c2cc(-c3ccc4c(c3)OCCO4)on2)c1 | nt | nt | nt | nt | 0.19µM | nt
COc1cc(OC)c(NC(=O)Nc2nnc(N(C)C3CCCCC3)s2)cc1Cl | nt | nt | nt | nt | i | nt
c1ccc(Sc2cnc3ccccc3n2)cc1 | nt | i | nt | nt | 21µM | nt
O=C(COC(=O)C12CC3CC(CC(C3)C1)C2)Nc1ccc([N+](=O)[O-])cc1Br | i | i | ? | i | i | i
O=C(NNC(=O)c1ccccn1)c1ccc(OC(F)F)cc1 | ? | nt | i | nt | nt | nt
Cn1c(=O)c2ncn(CC(=O)NCCOc3ccc(C(C)(C)C)cc3)c2n(C)c1=O | i | i | i | i | i | i
Cc1nc2c(ccc3nc(NC(=O)c4ccc(S(=O)(=O)N(C)C)cc4)sc32)s1 | i | i | i | i | 2.7µM | i
Cc1cc(NC(=O)c2ccccc2)sc1C | nt | 11µM | nt | nt | 3.4µM | nt
O=C(Nc1ccc(C(=O)O)cc1)/C(=C\C=C\c1ccccc1)NC(=O)c1ccccc1Cl | i | nt | i | i | i | i
CS(=O)(=O)C1=NSC2=NC(=O)/C(=C\c3ccc(OC(=O)c4ccco4)c(Br)c3)C(=N)N21 | i | nt | i | i | 13.5µM | i
